Laboratory results reported in article PMC5700166.

Key:
[1] = biological target: T1, GST-Nv-NF-kB (Ser allele) (Nematostella vectensis, UniProt A7UNT2 2-411); experiment: protein-binding microarray (PBM); PBM: ~300 nM protein, 6 mM HEPES pH 7.8, 80 mM KCl, 0.5 mM EDTA, 0.5 mM EGTA, 6% glycerol, 35 ng/ul poly-dIdC, 1% milk, 1 h, room temperature; Ap Aiptasia and Nv Nematostella (sea anemones) / Co Capsaspora / Aq Amphimedon (sponge) / Dm Drosophila / Hu human; RHD is the Rel homology domain; high values mean tight binding; conditions: dsDNA, one strand shown
T1 sequence: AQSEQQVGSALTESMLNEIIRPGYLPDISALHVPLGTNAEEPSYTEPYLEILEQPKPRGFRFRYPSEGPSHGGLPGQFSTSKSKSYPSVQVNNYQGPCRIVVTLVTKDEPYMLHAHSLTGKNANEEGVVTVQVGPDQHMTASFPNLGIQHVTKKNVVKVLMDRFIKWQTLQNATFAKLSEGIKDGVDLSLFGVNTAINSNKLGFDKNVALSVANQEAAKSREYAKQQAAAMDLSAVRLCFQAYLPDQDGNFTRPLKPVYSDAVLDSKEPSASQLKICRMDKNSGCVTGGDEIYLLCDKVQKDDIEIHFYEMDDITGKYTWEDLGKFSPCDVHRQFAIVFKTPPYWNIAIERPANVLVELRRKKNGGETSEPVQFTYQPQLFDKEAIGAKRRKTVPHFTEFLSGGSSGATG

GST-Hu-p50 = GST-Hu-p50 (Homo sapiens, UniProt P19838 7-356); experiment: as above; conditions: dsDNA, one strand shown
Sequence of GST-Hu-p50 (P19838 7-356): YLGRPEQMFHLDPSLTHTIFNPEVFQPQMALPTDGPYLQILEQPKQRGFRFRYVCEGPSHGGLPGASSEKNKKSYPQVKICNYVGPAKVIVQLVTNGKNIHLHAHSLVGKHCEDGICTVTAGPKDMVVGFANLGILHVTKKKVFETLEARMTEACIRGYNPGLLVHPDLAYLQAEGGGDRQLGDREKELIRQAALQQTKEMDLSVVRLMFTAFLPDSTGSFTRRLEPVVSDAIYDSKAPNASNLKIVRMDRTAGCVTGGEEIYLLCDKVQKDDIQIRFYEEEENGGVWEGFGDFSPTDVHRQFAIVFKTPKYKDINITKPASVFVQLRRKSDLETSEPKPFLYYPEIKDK

Sequence	binding signal [1] [z-score]	binding signal (GST-Hu-p50) [z-score]
CCGATTAACATCACAGAGTCCCCTGATGTTAATCGGGTCTTGATTCGCTTGACGCTGCTG	6.04	
CCGATTAACATCAAGGAATTACCTGATGTTAATCGGGTCTTGATTCGCTTGACGCTGCTG	4.05	2.25
CCGATTAACATCACCGAATTTGGTGATGTTAATCGGGTCTTGATTCGCTTGACGCTGCTG	1.14	2.09
CCGATTAACATCATTTCCCTTGATGATGTTAATCGGGTCTTGATTCGCTTGACGCTGCTG	3.44	2.51
CCGATTAACATCAATTTCCCGCCTGATGTTAATCGGGTCTTGATTCGCTTGACGCTGCTG	4.4	2.33
CCGATTAACATCAAAGGTCCCCCTGATGTTAATCGGGTCTTGATTCGCTTGACGCTGCTG	4.32	3.35
CCGATTAACATCAGGAGTCCCCATGATGTTAATCGGGTCTTGATTCGCTTGACGCTGCTG	4.11	4.86
CCGATTAACATCAGGGGATCTACTGATGTTAATCGGGTCTTGATTCGCTTGACGCTGCTG	5.35	4.5
CCGATTAACATCAAGCGTTTCCCTGATGTTAATCGGGTCTTGATTCGCTTGACGCTGCTG	3.6	1.47
CCGATTAACATCAGGGGAATGACTGATGTTAATCGGGTCTTGATTCGCTTGACGCTGCTG	6.22	4.83
CCGATTAACATCAGGGACGGAAATGATGTTAATCGGGTCTTGATTCGCTTGACGCTGCTG	2.34	2.19
CCGATTAACATCAGAAATCTCCCTGATGTTAATCGGGTCTTGATTCGCTTGACGCTGCTG	4.16	4.42
CCGATTAACATCAGGGGGGGGGATGATGTTAATCGGGTCTTGATTCGCTTGACGCTGCTG	5.68	
CCGATTAACATCACGGGGTTCCCTGATGTTAATCGGGTCTTGATTCGCTTGACGCTGCTG	1.48	2.59
CCGATTAACATCAAGCGTTCCCCTGATGTTAATCGGGTCTTGATTCGCTTGACGCTGCTG	6.39	3.66
CCGATTAACATCAGGGAGTTACCTGATGTTAATCGGGTCTTGATTCGCTTGACGCTGCTG	3.21	3.85
CCGATTAACATCAAACCACCCCCTGATGTTAATCGGGTCTTGATTCGCTTGACGCTGCTG	3.66	
CCGATTAACATCAAAACACCCCCTGATGTTAATCGGGTCTTGATTCGCTTGACGCTGCTG	5.6	
CCGATTAACATCAGGGAGATTTATGATGTTAATCGGGTCTTGATTCGCTTGACGCTGCTG	4.27	4.86
CCGATTAACATCAGAATATTCCCTGATGTTAATCGGGTCTTGATTCGCTTGACGCTGCTG	5.76	3.75
CCGATTAACATCAGGAACCCCCATGATGTTAATCGGGTCTTGATTCGCTTGACGCTGCTG	4.62	5.23
CCGATTAACATCAGGGAAGCACCTGATGTTAATCGGGTCTTGATTCGCTTGACGCTGCTG	3.97	5.24
CCGATTAACATCAACATGGGAAATGATGTTAATCGGGTCTTGATTCGCTTGACGCTGCTG	2.18	1.56
CCGATTAACATCAGGGGCGGGAATGATGTTAATCGGGTCTTGATTCGCTTGACGCTGCTG	3.18	2.9
CCGATTAACATCAAGGGGAGTCCTGATGTTAATCGGGTCTTGATTCGCTTGACGCTGCTG	4.97	4.3
CCGATTAACATCACAACCCCCCCTGATGTTAATCGGGTCTTGATTCGCTTGACGCTGCTG	4.57	4.53
CCGATTAACATCAGGGGTTTAACTGATGTTAATCGGGTCTTGATTCGCTTGACGCTGCTG	1.69	3.05
CCGATTAACATCACAGTACCCCCTGATGTTAATCGGGTCTTGATTCGCTTGACGCTGCTG	3.98	3.45
